Results filed as inconclusive are left out. Where a structure was tested more than once in an assay, its records may differ in their call. Calls of active or inactive are those of the source. Rule for the calls, unless noted: active = hit-call score of the fitted dose curve at least 0.9, where 1 is the maximum; inconclusive = response in the unintended direction; inactive = score below 0.9.
Tests used:
[1] = read-out: HMG-CoA synthase (HMGCS2), HMGCS2 (gene 3158); experiment: CLD_HMGCS2_48hr: CellzDirect (CLD) Gene Expression Assay for HMG-CoA synthase (HMGCS2) at 48 hours (AID 2283711)
How it was run: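 mRNA induction read by qNPA chemiluminescence, 48 h after dosing. Cultured primary human liver cells (two donor preparations) received fresh compound daily over two days against 0.2% DMSO vehicle; morphology-based cytotoxicity noted alongside.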

[2] = STM_H9_OrnithineISnorm_perc: Stemina devTOX quickPredict H9 human embryonic stem cell (hESC)-based Assay for Ornithine (ORN) Metabolite Biomarker, Normalized (AID 2283712; active = hit-call score of the fitted dose curve at least 0.9, where 1 is the maximum; inactive = score below 0.9;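 note: ornithine released into spent medium during last day measured by mass spectrometry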)
How it was run: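 Ornithine in spent medium from the last 24 h of a 72 h exposure, deproteinised and quantified by UPLC-HRMS against an isotope-labelled internal standard, expressed relative to 0.1% DMSO. Pluripotent H9 cells; compound refreshed every 24 h.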

[3] = STM_H9_CystineISnorm_perc: Stemina devTOX quickPredict H9 human embryonic stem cell (hESC)-based Assay for Cystine (CYSS) Metabolite Biomarker, Normalized (AID 2283713; active = hit-call score of the fitted dose curve at least 0.9, where 1 is the maximum; inactive = score below 0.9)
How it was run: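 Cystine in spent media from the last 24 h of a 72 h H9 hESC exposure (daily re-dosing), measured by UPLC-HRMS. Values normalized to isotopic internal standard, then to 0.1% DMSO; viability via CellTiter-Fluor.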

[4] = STM_H9_OrnCyssISnorm_ratio: Stemina devTOX quickPredict H9 human embryonic stem cell (hESC)-based Assay for Ornithine (ORN):Cystine (CYSS) Ratio (AID 2283714)
How it was run: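 UPLC-HRMS of spent media: ORN/CYSS ratio of internal-standard-normalized percentages, DMSO (0.1%) baseline. Pluripotent H9 hESCs, 72h exposure, daily re-dosing with fresh media; last 24h media collected.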

[5] = CEETOX_H295R_MTT_cell_viability: Viability Assessment in the CeeTox HT-H295R MTT Assay (AID 2283718; active = hit-call score of the fitted dose curve at least 0.9, where 1 is the maximum; inactive = score below 0.9)
How it was run: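 Human H295R adrenal cells, prestimulated 48 h with 10 uM forskolin, were exposed 48 h to chemicals in 0.1% DMSO. Viability was measured in the same wells by MTT (0.5 mg/ml, 4 h, 37 C), absorbance 570/650 nm, as percent of controls.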

[6] = Tanguay_ZF_120hpf_ActivityScore_legacy: (Legacy) Oregon State University Tanguay Lab 120 Hour Post-fertilization zebrafish Assay Score for Activity (AID 2283742);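 for AC50: dechorionated Tropical 5D wild-type zebrafish embryos held singly per well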
How it was run: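 Dechorionated 5D embryos, one per well, static exposure 6–120 hpf, 28C, sealed and dark; final DMSO 0.64% (vol/vol). Brightfield binary scoring of mortality plus 18 endpoints; gain-of-signal fit versus DMSO baseline.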

[7] = tested on: Thyroperoxidase (TPO), gene 445522; experiment: CCTE_Simmons_GUA_TPO: CCTE's Guaiacol Assay for Thyroperoxidase (TPO) Inhibition, Simmons Lab (AID 2283750)
How it was run: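 Porcine thyroid microsomes (25 ug) in 200mM potassium phosphate, preincubated 30 s at 37C with compound (8 concentrations, 5 nM–87.5 uM) and 35mM guaiacol; 1mM H2O2 starts reaction. Absorbance change at 450nm over first 80 s; loss of signal versus DMSO, three replicates.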

[8] = ArunA_CellTiter_hNP: Viability Assessment in the ArunA Biomedical's Oris Neural Crest (hNC) Cell Migration Assay (AID 2283753)
How it was run: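 Viability read with CellTiter 96 Aqueous One after 72 h chemical exposure of human hNP1 neuroprogenitors, which were plated on Matrigel in LIF/bFGF medium 16 h beforehand. Endpoint fitted in positive direction relative to DMSO.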

[9] = ArunA_Migration_hNP: ArunA Biomedical's Oris Neuroprogenitor (hNP) Cell Migration Assay (AID 2283754)
Procedure: ArunA_Migration_hNP is a cell-based, single-readout assay that uses human H9-derived neuroprogenitor stem cells (hNP1). Measurements were taken 72 hours after chemical dosing in a 96-well plate.ArunA_Migration_hNP is an assay component measured from the ArunA_Migration_hNP assay. It is designed to make measurements of cell migration, a form of distribution reporter, as detected with fluorescence intensity signals by HCS Fluorescent Imaging technology. Data from the assay component ArunA_Migration_hNP was analyzed at the endpoint, ArunA_Migration_hNP, in the positive analysis fitting direction relative to DMSO as the negative control and baseline of activity. Using a type of distribution reporter, loss-of-signal activity can be used to understand the cell migration. To generalize the intended target to other relatable targets, this assay endpoint is annotated to the neurodevelopment intended target family, where the subfamily is migration.
To assess the hNP and hNC migration and cell titer endpoints, 60,000 cells per well were plated onto Matrigel in basal growth medium with LIF and bFGF in a 96-well plate format. Plates were incubated for 16 h at 37C followed by a 72 h exposure to chemical in the test medium. For the migration endpoints, cells were seeded and incubated in presence of 'seeding stoppers' to prevent cell migration and growth into the detection zone. At the beginning of chemical exposure, stoppers were removed, and growth medium was replaced with test medium. In the case of the stopper control wells, stoppers remained in place following replacement of growth medium with test medium. Following 72 -h exposure to the test medium, cells were stained at 37C for 30-60 min with calcein-AM. Cell viability in the detection zone was quantitated using a Flexstation3 microplate reader (ex494 nm/em 517 nm). Corresponding cell titer endpoints were assessed for the hNP and hNC cells using the Promega CellTiter Aqueous One Solution Cell Proliferation Assay (Cat no. G3581; CellTiter 96). Finally, to gain insight into the mechanisms by which cells migrate into the detection zone, Ki-67 expression was quantified for 10 additional chemicals in the hNP and hNC systems. Additionally, cytochalasin D was used as a positive control to inhibit cell migration. Supplementing the AB2 Basal Medium: 1. Decontaminate the external surfaces of all supplement vials and the medium bottle with ethanol or isopropanol. 2. Aseptically open each supplement vial and add the amount indicated below to the basal medium with a pipette. To make 100 ml of complete medium: AB2 Neural Medium 96 mL, ANS Supplement 2 mL, bFGF (50 ug/mL) 40 uL, LIF (10 ug/mL) 100 uL, L-Glutamine (200 mM) 1 mL, Penicillin (5,000 U/mL)/ Streptomycin (5,000 ug/mL) 1 mL. 3. […]

CN(C)C(=O)Nc1cccc(C(F)(F)F)c1
outcome [1]: inactive
outcome [2]: inactive
outcome [3]: inactive
outcome [4]: inactive
outcome [5]: inactive
outcome [6]: inactive

CCCSP(=O)(OCC)SCCC
outcome [1]: inactive
outcome [5]: inactive
outcome [6]: inactive

CCNc1nc(Cl)nc(NC(C)(C)C#N)n1
outcome [1]: inactive
outcome [2]: inactive
outcome [3]: inactive
outcome [5]: inactive
outcome [6]: inactive

CNC(=O)ON=C(SC)C(=O)N(C)C
outcome [1]: inactive
outcome [5]: inactive
outcome [6]: inactive

CC(C)N(C(=O)SCC(Cl)=C(Cl)Cl)C(C)C
outcome [1]: inactive
AC50 [3]: 12.4 µM (active)
AC50 [4]: 12.2 µM (active)
outcome [6]: inactive

CCCOc1nn(C(=O)NS(=O)(=O)c2ccccc2C(=O)OC)c(=O)n1C
outcome [1]: inactive
outcome [6]: inactive

Cc1ccn2nc(S(=O)(=O)Nc3c(F)cccc3F)nc2n1
outcome [1]: inactive
outcome [2]: inactive
outcome [3]: inactive
outcome [5]: inactive
outcome [6]: inactive

COP(=O)(NC(C)=O)SC (stereo unspecified)
outcome [1]: inactive
outcome [5]: inactive
outcome [6]: inactive
outcome [7]: inactive

CCOP(=S)(OCC)Oc1ccc([N+](=O)[O-])cc1
outcome [1]: inactive
outcome [5]: inactive
outcome [6]: inactive

CC(C)[C@H](C(=O)O[C@H](C#N)c1cccc(Oc2ccccc2)c1)c1ccc(Cl)cc1
AC50 [2]: 50 µM (active)
AC50 [3]: 80.5 µM (active)
AC50 [4]: 74.2 µM (active)
outcome [5]: inactive
AC50 [6]: 1.53 µM (active)

C=C(C)[C@H]1Cc2c(ccc3c2O[C@@H]2COc4cc(OC)c(OC)cc4[C@@H]2C3=O)O1
outcome [1]: inactive
AC50 [2]: 0.347 µM (active)
AC50 [3]: 0.279 µM (active)
AC50 [4]: 0.333 µM (active)
AC50 [6]: 0.193 µM (active)

C[N+]1(C)CCCCC1
outcome [1]: inactive
outcome [2]: inactive
outcome [3]: inactive
outcome [6]: inactive

CSc1nc(NC(C)C)nc(NC(C)C)n1
AC50 [2]: 0.22 µM (active)
AC50 [3]: 0.234 µM (active)
AC50 [4]: 0.237 µM (active)
outcome [5]: inactive
outcome [6]: inactive

CC(COc1ccc(Oc2ccccc2)cc1)Oc1ccccn1 (stereo unspecified)
outcome [1]: inactive
AC50 [2]: 70.3 µM (active)
AC50 [3]: 0.0124 µM (active)
outcome [5]: inactive
outcome [6]: inactive

COc1ccc(C(=CC(=O)N2CCOCC2)c2ccc(Cl)cc2)cc1OC
AC50 [2]: 0.119 µM (active)
outcome [3]: inactive
outcome [4]: inactive
outcome [5]: inactive
AC50 [6]: 42.9 µM (active)

CN(C)[C@@H]1C(=O)C(C(N)=O)=C(O)[C@@]2(O)C(=O)C3=C(O)c4c(O)cccc4[C@@](C)(O)[C@H]3[C@H](O)[C@@H]12
AC50 [1]: 0.164 µM (active)
AC50 [2]: 50 µM (active)
outcome [2]: inactive
AC50 [3]: 11.6 µM (active)
outcome [3]: inactive
outcome [4]: inactive
outcome [5]: inactive
outcome [6]: inactive
AC50 [8]: 4.16 µM (active)
AC50 [9]: 50 µM (active)

CCOP(=S)(OCC)Oc1ccc2c(C)c(Cl)c(=O)oc2c1
AC50 [1]: 0.0125 µM (active)
AC50 [2]: 50 µM (active)
outcome [3]: inactive
outcome [4]: inactive
outcome [5]: inactive
outcome [6]: inactive

CC[C@H](C)[C@H]1O[C@]2(C=C[C@@H]1C)C[C@@H]1C[C@@H](C/C=C(\C)[C@@H](O[C@H]3C[C@H](OC)[C@@H](O[C@H]4C[C@H](OC)[C@@H](NC)[C@H](C)O4)[C@H](C)O3)[C@@H](C)/C=C/C=C3\CO[C@@H]4[C@H](O)C(C)=C[C@@H](C(=O)O1)[C@]34O)O2
outcome [1]: inactive
AC50 [6]: 1.49 µM (active)

CCCSP(=O)(OCC)Oc1ccc(Br)cc1Cl (stereo unspecified)
outcome [1]: inactive
outcome [5]: inactive
outcome [6]: inactive

COP(=O)(OC)SCn1c(=O)oc2cc(Cl)cnc21
outcome [1]: inactive
outcome [6]: inactive

CCCCN(CC)c1c([N+](=O)[O-])cc(C(F)(F)F)cc1[N+](=O)[O-]
outcome [1]: inactive
outcome [5]: inactive
outcome [6]: inactive

COP(=O)(OC)C(O)C(Cl)(Cl)Cl (stereo unspecified)
outcome [1]: inactive
outcome [6]: inactive

COc1cc(OC)nc(Sc2cccc(Cl)c2C(=O)O)n1
outcome [1]: inactive
outcome [6]: inactive

C#CC(C)(C)NC(=O)c1cc(Cl)cc(Cl)c1
AC50 [1]: 0.0094 µM (active)
outcome [5]: inactive
outcome [6]: inactive

CCOP(=S)(OCC)Oc1cc(C)nc(C(C)C)n1
AC50 [2]: 79.1 µM (active)
AC50 [3]: 73.3 µM (active)
AC50 [4]: 75.2 µM (active)
outcome [5]: inactive
outcome [6]: inactive

CCCCOC(=O)[C@@H](C)Oc1ccc(Oc2ccc(C#N)cc2F)cc1
outcome [1]: inactive
AC50 [2]: 85.7 µM (active)
AC50 [3]: 77.7 µM (active)
AC50 [4]: 84.8 µM (active)
outcome [6]: inactive

CCc1cnc(C2=NC(C)(C(C)C)C(=O)N2)c(C(=O)O)c1 (stereo unspecified)
outcome [1]: inactive
outcome [6]: inactive

CCCCSP(=O)(SCCCC)SCCCC
outcome [1]: inactive
outcome [6]: inactive

From PubChem BioAssay (EPA / NIEHS)
